Data on nine compounds can be found in PubChem BioAssay (NCI).

The nature of test [1]: NCI Yeast Anticancer Drug Screen. Data for the rad50 strain (AID 155).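 Note: 0% = growth of vehicle-only cultures of the same strain.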 To be noted: S. cerevisiae rad50 strain growth inhibition, hits give high values. Put shortly:
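Yeast carrying a defined DNA repair defect were exposed to test compounds, and growth was compared with vehicle-treated controls to give percent inhibition.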

Test [2] can be described thus: NCI Yeast Anticancer Drug Screen. Data for the mec2-1 strain (AID 157). To be noted: S. cerevisiae mec2-1 strain, hits give high values. Put shortly:
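Mutant yeast (mec2-1) grown with compound; growth inhibition relative to vehicle control reported.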

The nature of test [3]: NCI Yeast Anticancer Drug Screen. Data for the sgs1 mgt1 strain (AID 161).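 Note: 0% = growth of cultures given vehicle only.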 To be noted: S. cerevisiae sgs1 mgt1 strain, hits give high values. Put shortly:
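Percent growth inhibition was derived by comparing compound-exposed mutant yeast with vehicle-exposed cultures. The strain carries alterations in DNA damage repair.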

The nature of test [4]: NCI Yeast Anticancer Drug Screen. Data for the cln2 rad14 strain (AID 165).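 Note: 0% = growth equal to vehicle treated cultures.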 To be noted: S. cerevisiae cln2 rad14 strain, hits give high values. Put shortly: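 Readout is yeast growth inhibition versus vehicle-treated controls, using a strain with cln2 and rad14 alterations exposed to compound.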
Test [5] in a line: NCI Yeast Anticancer Drug Screen. Data for the bub3 strain (AID 167). To be noted: S. cerevisiae bub3 mutant strain, hits give high values. Put shortly:
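Compounds were applied to a genetically altered yeast strain carrying a cell-cycle control defect. Growth inhibition was scored against vehicle-treated controls.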

The nature of test [6]: NCI Yeast Anticancer Drug Screen. Data for the mlh1 rad18 strain (AID 175). To be noted: S. cerevisiae mlh1 rad18 strain growth inhibition, hits give high values. Put shortly: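 Genetically defined yeast (DNA repair-deficient) exposed to compounds; growth inhibition determined relative to vehicle.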
Setting [7] is: at 5.0 µM (retest, dose inferred, filed as 0.5).
Where [8] appears, read: at 50.0 µM (retest, dose inferred, filed as 5.0).

Each structure is given as a SMILES string. About 79,000 compounds went through this panel and 15% of them were active in at least one assay; those are over-represented in the sample as a whole. Values without a mark were called inactive. The source made the active and inactive calls. Cut-off read from the data, not from the text of the source: active = growth inhibition above about 70%; inactive = the rest.

Consider `COC(=O)c1nc(=S)[nH]c(C(=O)OC)c1C(=O)c1ccc(O)c(OC)c1`, for which the growth inhibition was -6% in test [1] (setting [7]); 95% (active) in test [1] (setting [8]); 98.5% (active) in test [1] (at 50.0 µM); -7% in test [2] (setting [7]); 97% (active) in test [2] (setting [8]); 78.3% (active) in test [2] (at 50.0 µM). Also, the growth inhibition in test [3] (setting [7]) is -16%; in test [3] (setting [8]) it was 96% (active); in test [3] (at 50.0 µM), 98.4% (active); in test [4] (setting [7]) it was -4%; in test [4] (setting [8]), 90% (active); in test [4] (at 50.0 µM) it was 47%. Further, the growth inhibition is 1% in test [5] (setting [7]); 96% (active) in test [5] (setting [8]); 84.3% (active) in test [5] (at 50.0 µM); 7% in test [6] (setting [7]); 97% (active) in test [6] (setting [8]); 96.3% (active) in test [6] (at 50.0 µM).

Consider `O=C(CCC(O)(c1ccccc1)c1ccccc1)c1ccccc1`, for which the growth inhibition is -4% in test [1] (setting [7]); 97% (active) in test [1] (setting [8]); 65.8% in test [1] (at 50.0 µM); -13% in test [2] (setting [7]); 98% (active) in test [2] (setting [8]); -11.9% in test [2] (at 50.0 µM). In addition, the growth inhibition in test [3] (setting [7]) is -11%; in test [3] (setting [8]), 98% (active); in test [3] (at 50.0 µM), 13.2%; in test [4] (setting [7]) it was -89%; in test [4] (setting [8]) it was 99% (active); in test [4] (at 50.0 µM), -27.2%. The growth inhibition in test [5] (setting [7]) was -9%; in test [5] (setting [8]) it was 46%; in test [5] (at 50.0 µM), 4.9%; in test [6] (setting [7]), -3%; in test [6] (setting [8]), 98% (active); in test [6] (at 50.0 µM) it was 70.5% (active).

On to `CCCCCCCCCCCC(=O)OCCN(CC)CC`, for which the growth inhibition is 3% in test [1] (setting [7]); 99% (active) in test [1] (setting [8]); 95.8% (active) in test [1] (at 50.0 µM); -1% in test [2] (setting [7]); 99% (active) in test [2] (setting [8]); 98.6% (active) in test [2] (at 50.0 µM). Moreover, the growth inhibition in test [3] (setting [7]) is 4%; in test [3] (setting [8]), 99% (active); in test [3] (at 50.0 µM) it was 65.5%; in test [4] (setting [7]), 0%; in test [4] (setting [8]), 99% (active); in test [4] (at 50.0 µM), 97.9% (active). Also, the growth inhibition in test [5] (setting [7]) was -3%; in test [5] (setting [8]) it was 98% (active); in test [5] (at 50.0 µM), 93.2% (active); in test [6] (setting [7]) it was -2%; in test [6] (setting [8]), 99% (active); in test [6] (at 50.0 µM), 98% (active).

`Cc1cc(O)c(C(=O)/C=C/c2cccnc2)c(=O)[nH]1`: the growth inhibition is -13% in test [1] (setting [7]); 79% (active) in test [1] (setting [8]); 68.9% in test [1] (at 50.0 µM); -3% in test [2] (setting [7]); 76% (active) in test [2] (setting [8]); 33.7% in test [2] (at 50.0 µM). For the same compound, the growth inhibition was -5% in test [3] (setting [7]); 92% (active) in test [3] (setting [8]); 84.8% (active) in test [3] (at 50.0 µM); 9% in test [4] (setting [7]); 70% (active) in test [4] (setting [8]); 16.3% in test [4] (at 50.0 µM). Further, the growth inhibition was -16% in test [5] (setting [7]); 89% (active) in test [5] (setting [8]); 78.8% (active) in test [5] (at 50.0 µM); 8% in test [6] (setting [7]); 91% (active) in test [6] (setting [8]); 93% (active) in test [6] (at 50.0 µM).

`CCc1ccc(/C=C/C(=O)C2CN(CC)CCC2(O)/C=C/c2ccc(CC)cc2)cc1` (configuration not stated): the growth inhibition in test [1] (setting [7]) was 4%; in test [1] (setting [8]) it was 99% (active); in test [1] (at 50.0 µM), 91.5% (active); in test [2] (setting [7]), 2%; in test [2] (setting [8]) it was 99% (active); in test [2] (at 50.0 µM), 92.8% (active). In addition, the growth inhibition is 2% in test [3] (setting [7]); 99% (active) in test [3] (setting [8]); 92% (active) in test [3] (at 50.0 µM); 4% in test [4] (setting [7]); 99% (active) in test [4] (setting [8]); 89.8% (active) in test [4] (at 50.0 µM). Further, the growth inhibition is 8% in test [5] (setting [7]); 98% (active) in test [5] (setting [8]); 91.2% (active) in test [5] (at 50.0 µM); 13% in test [6] (setting [7]); 99% (active) in test [6] (setting [8]); 91.5% (active) in test [6] (at 50.0 µM).

For the compound `COc1ccc(CSC2=C(C#N)C(=O)NC3(CCCCC3)S2)cc1`, the growth inhibition was 23% in test [1] (setting [7]); 11% in test [1] (setting [8]); 3.6% in test [1] (at 50.0 µM); -1% in test [2] (setting [7]); 4% in test [2] (setting [8]); 2.25% in test [2] (at 50.0 µM). Besides, the growth inhibition in test [3] (setting [7]) is 23%; in test [3] (setting [8]) it was 14%; in test [3] (at 50.0 µM), 6.2%; in test [4] (setting [7]), -1%; in test [4] (setting [8]) it was 16%; in test [4] (at 50.0 µM) it was 28.5%. For the same compound, the growth inhibition was 6% in test [5] (setting [7]); 6% in test [5] (setting [8]); -13.2% in test [5] (at 50.0 µM); 18% in test [6] (setting [7]); -2% in test [6] (setting [8]); 7.75% in test [6] (at 50.0 µM).

On to `c1ccc(-c2c3ccccc3cc3ccc4ccccc4c23)nc1`, for which the growth inhibition in test [1] (setting [7]) was 8%; in test [1] (setting [8]), 48%; in test [1] (at 50.0 µM), 78.7% (active); in test [2] (setting [7]) it was -6%; in test [2] (setting [8]), 40%; in test [2] (at 50.0 µM) it was 52.9%. Besides, the growth inhibition in test [3] (setting [7]) is 0%; in test [3] (setting [8]) it was -42%; in test [3] (at 50.0 µM), 62.3%; in test [4] (setting [7]), 10%; in test [4] (setting [8]), 45%; in test [4] (at 50.0 µM), 49.5%. Further, the growth inhibition in test [5] (setting [7]) was 3%; in test [5] (setting [8]), 71% (active); in test [5] (at 50.0 µM) it was 71% (active); in test [6] (setting [7]), -8%; in test [6] (setting [8]), 43%; in test [6] (at 50.0 µM) it was 81.2% (active).

With `O=[N+]([O-])c1ccc(S(=O)(=O)Cc2ccccc2)c2nonc12`, the growth inhibition in test [1] (setting [7]) is 6%; in test [1] (setting [8]), 99% (active); in test [1] (at 50.0 µM), 99% (active); in test [2] (setting [7]), 11%; in test [2] (setting [8]) it was 99% (active); in test [2] (at 50.0 µM) it was 98.8% (active). In addition, the growth inhibition in test [3] (setting [7]) was 10%; in test [3] (setting [8]), 99% (active); in test [3] (at 50.0 µM), 99% (active); in test [4] (setting [7]), -11%; in test [4] (setting [8]), 98% (active); in test [4] (at 50.0 µM), 96.3% (active). The growth inhibition in test [5] (setting [7]) was 2%; in test [5] (setting [8]), 99% (active); in test [5] (at 50.0 µM), 98.4% (active); in test [6] (setting [7]), 6%; in test [6] (setting [8]), 99% (active); in test [6] (at 50.0 µM), 98.2% (active).

Consider `O=c1oc(-c2cc([N+](=O)[O-])cc([N+](=O)[O-])c2Cl)nc2ccccc12`, for which the growth inhibition in test [1] (setting [7]) is 29%; in test [1] (setting [8]) it was 50%; in test [1] (at 50.0 µM), 75.3% (active); in test [2] (setting [7]), 8%; in test [2] (setting [8]), 22%; in test [2] (at 50.0 µM) it was 63.5%. Further, the growth inhibition in test [3] (setting [7]) is 13%; in test [3] (setting [8]) it was 47%; in test [3] (at 50.0 µM), 83.7% (active); in test [4] (setting [7]), 15%; in test [4] (setting [8]), 44%; in test [4] (at 50.0 µM) it was 61.5%. Also, the growth inhibition was 15% in test [5] (setting [7]); 58% in test [5] (setting [8]); 82.5% (active) in test [5] (at 50.0 µM); 1% in test [6] (setting [7]); 57% in test [6] (setting [8]); 86.8% (active) in test [6] (at 50.0 µM).
